From PubChem
G9a inh – G9a (human) methyltransferase inhibition | Q96KQ7 | G9a H3K9 monomethylation, AlphaScreen, 2 h | Potency, µM (series often up to 102 µM), without a hit: at the highest dose activity, negative = inhibition, most hits filed as inhibitors | 350,000 compounds, 8.8% hits | AID 504332; also: % is scaled to controls: 0 for no effect and ±100 for the full control effect; nearly all actives have a fitted effect of over 75% in size
Target sequence (Q96KQ7 913-1193 limits assumed): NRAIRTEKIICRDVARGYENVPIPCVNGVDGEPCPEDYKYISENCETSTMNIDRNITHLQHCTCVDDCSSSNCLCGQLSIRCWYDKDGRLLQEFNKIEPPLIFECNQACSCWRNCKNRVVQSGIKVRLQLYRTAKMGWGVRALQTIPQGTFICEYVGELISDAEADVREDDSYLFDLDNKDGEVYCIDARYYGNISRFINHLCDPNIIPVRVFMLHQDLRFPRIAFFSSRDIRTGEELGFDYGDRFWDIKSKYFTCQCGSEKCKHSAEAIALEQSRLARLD
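Enzyme 20 nM + cpd, 15 min RT; add b-H3K9 pep 500 nM / SAM 20 uM; 2 h RT; anti-H3K9me1 Ab 0.5 ug/mL + SA donor / anti-rabbit acceptor beads 20 ug/mL each, 10 min; AlphaScreen read.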
HP1b chromo inh – blocks HP1-beta chromodomain binding to methylated histone tails; P83916; AlphaScreen HP1-beta / biotin-H3K9me3 peptide binding; Potency, µM (top dose mostly 114 µM), without a hit: at the top dose activity change, negative = inhibition, usual class: inhibitors; 390,000 compounds, 0.56% hits; AID 540317; also: nearly all actives have a fitted effect of over 70% in size
Target sequence (P83916 whole entry, looked up): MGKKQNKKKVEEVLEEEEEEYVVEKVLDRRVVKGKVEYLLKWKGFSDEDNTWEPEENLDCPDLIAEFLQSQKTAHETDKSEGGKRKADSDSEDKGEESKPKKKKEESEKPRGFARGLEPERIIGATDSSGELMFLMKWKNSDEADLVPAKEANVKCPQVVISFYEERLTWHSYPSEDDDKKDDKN
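AlphaScreen: HP1-beta (50 nM) preformed 30 min with biotin-H3(1-18)K9me3 peptide (50 nM) in PBS pH 7.4, 0.01% Tween-20. Compound added for 30 min at RT, then streptavidin donor/nickel chelate acceptor beads (10 ug/mL) for 30 min.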
L3MBTL1 inh – inhibitors of human L3MBTL1 | Q9Y468 | AlphaScreen L3MBTL1–H3K9me1 peptide binding | Potency, µM (titrated, usually from 57.1 µM), without a hit: top-dose activity, negative = inhibition, usual class: inhibitors | 230,000 compounds, 0.66% hits | AID 485360; also: % is scaled to controls: 0 for no effect and ±100 for the full control effect; nearly all actives have a fitted effect of over 60% in size
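AlphaScreen assay: L3MBTL1 (50 nM final) was preincubated 30 min at room temperature with biotinylated H3(1-15)K9me1 peptide (75 nM final), then 30 min with library compounds; streptavidin donor and nickel chelate acceptor beads (10 ug/mL final) added, 30 min dark.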
JMJD2A Tudor – blocks the human JMJD2A Tudor domain; O75164; AID 504339; AlphaScreen JMJD2A-Tudor / H3K4me3 peptide binding; Potency, µM (top dose mostly 114 µM), inactives show top-dose activity change, negative = inhibition, actives largely listed as inhibitors; 390,000 compounds, 4.4% hits; also: % is scaled to controls: 0 for no effect and ±100 for the full control effect; nearly all actives have a fitted effect of over 50% in size
BAZ2B inh – blocks human BAZ2B. Potency, µM (series often up to 114 µM), for the others: at the top dose activity change, negative = inhibition, actives largely listed as inhibitors. Q9UIF8. AlphaScreen BAZ2B-H3K14Ac peptide displacement. AID 504333. 360,000 compounds, 4.4% hits; also: % is scaled to controls: 0 for no effect and ±100 for the full control effect; nearly all actives have a fitted effect of over 60% in size
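Compounds, titrated to a top concentration of 110 uM, were incubated 30 min at room temperature with preformed BAZ2B/acetyl-K14 H3 peptide complex (50 nM each). Proximity signal was measured by AlphaScreen after 20 min with beads.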
Sfp inh – Sfp phosphopantetheinyl transferase inhibition; Potency, µM, for the others: largest response in the series, negative = inhibition, actives largely listed as inhibitors; 310,000 compounds, 3.5% hits; Biochemical Sfp PPTase activity, qHTS; AID 1490;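 also: the enzyme is Sfp with the accession as filed and its product quenches rhodamine fluorescence; 0% = enzyme reaction without inhibitor and -100% = no enzyme wells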
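Buffer: 50 mM Hepes-Na pH 7.6, 10 mM MgCl2, 0.01% Nonidet P-40, 0.01% BSA. Enzyme 15 nM, pre-exposed to compound 15 min; substrates then added and fluorescence change tracked over 30 min.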
Starred values were filed as active, the others as inactive; ? = inconclusive; / = no result given; [ ] = remark or other dose. Sampled rows, rich in hits. Any-hit rate of the full collection: about 12%. Calls follow the shape of the dose curve; as a rule, active = well fitted curve in the direction sought with a large enough effect; inconclusive = small, poorly fitted or top-dose-only effect, or another doubt; inactive = no such curve, though single readings can be large; an effect the other way counts as inactive or inconclusive. Potency is read from the fitted curve at half-maximal effect.

SMILES | G9a inh | HP1b chromo inh | L3MBTL1 inh | JMJD2A Tudor | BAZ2B inh | Sfp inh
CCOc1ccc(CNC(=O)c2ccc(NC(=O)N3CCCCc4ccccc43)cc2)cc1OC | 7%[59 µM] | 21% | / | 3% | 0% | /
CSc1ccc(-c2nc3cccc(C)n3c2Nc2ccc3c(c2)OCO3)cc1 | 5.6µM* | ? | / | 28µM* | / | /
O=C(O)C1Nc2c(Cl)cc(Cl)c(Cl)c2C2C=CCC12 (centres undefined) | / | ? | / | 56µM* | / | /
CCC(C(=O)O)C1OC(C(C)C(O)C(C)C(=O)C(CC)C2OC3(C=CC(O)C4(CCC(C)(C5CCC(O)(CC)C(C)O5)O4)O3)C(C)CC2C)C(C)CC1C (centres undefined) | -6%[12.7 µM] | / | / | / | / | 15%
Cc1cc(C(=O)O)ccc1-c1ccc(/C=N/n2cnnc2)o1 | 56µM* | 33% | / | 2% | 1% | -7%
Cc1ccc(C(C)(C)C)c(OCCN2CCCC2)c1 | 3.5µM* | -15% | -14% | 4µM* | 50µM* | -23%
Cc1ccc(C(C(=O)NCC2CCCO2)N(Cc2ccccc2)C(=O)c2ccc(-c3ccccc3)[nH]2)o1 (centres undefined) | -6%[59 µM] | -19% | -25% | ? | 40µM* | -11%
CCOC(=O)c1c(C)[nH]c(C=Nc2ccc(OC)cc2)c1O | -9%[59 µM] | -5% | -14% | ? | -36% | 10%
Cc1cc(C)c2nc(N3C(=O)C(O)=C(C(=O)c4ccco4)C3c3ccc(O)cc3)sc2c1 (centres undefined) | ? | -8% | -16% | ? | ? | /
CCN(C(=O)c1cn(C)c(=O)c2ccccc12)c1cccc(C)c1 | -17%[59 µM] | 34% | / | -14% | -8% | /
CCOc1ccc(NC(=O)N2CCN(Cc3cc(=O)n4nc(-c5ccc(OC)cc5)sc4n3)CC2)cc1 | 8%[59 µM] | 14%[57 µM] | / | -8% | 5% | /
CCC(CC)c1nnc(NC(=O)C2CC(=O)N(CCc3ccc(F)cc3)C2)s1 (centres undefined) | 3.2µM* | ? | / | -19% | ? | 11µM*
Nc1c(C(=O)O)nnn1Cc1ccccc1 | ? | 6% | / | -23% | -30% | -4%
CCOc1cc(C(=O)Nc2cccc3cccnc23)cc(OCC)c1OCC | 84%[59 µM] | 119% | / | 65% | 70% | /
CCOc1ccc(Nc2cc(C)c(C#N)c3nc4ccccc4n23)cc1 | 7%[59 µM] | 45% | / | -3% | -7% | /
CCC(C)C(=O)Nc1nc2ccc(S(C)(=O)=O)cc2s1 (centres undefined) | 32µM* | 4% | 14% | -1%[11.4 µM] | -6% | -14%
COc1ccccc1CCNC(=O)CSc1nnc2ccc(-c3ccncc3)nn12 | 50µM* | 58% | -11% | -4%[11.4 µM] | -29% | 19%
CCOC(=O)C1=C(C)NC(C)=C(C(=O)OCC)C1c1cc2ccc(C)cc2[nH]c1=O | 50µM* | -5% | -3% | -18%[57.1 µM] | ? | -13%
C#CCN1C(=O)S/C(=C/c2cc(C)n(CC)c2C)C1=O | -2% | 29% | 27% | -23% | 18% | -6%
N#Cc1ccc(CN2CC3(CCN(C(=O)c4cc(C(F)(F)F)cc(C(F)(F)F)c4)CC3)C2)cc1 | -1%[12.7 µM] | / | / | / | / | 11%
Cc1cc(C)c(S(=O)(=O)Nc2cccc3nsnc23)c(C)c1 | 3.2µM* | 72% | / | 18% | 19% | -4%
CCOC(=O)c1c(C)[nH]c(C)c1S(=O)(=O)N1CCCC(C(=O)N2CCN(c3ccc(Cl)cc3)CC2)C1 (centres undefined) | -1%[59 µM] | -4% | / | ? | ? | /
COc1ccc(S(=O)(=O)N(CC(=O)Nc2cccc(C(F)(F)F)c2)c2ccc(C)cc2)cc1 | 5%[59 µM] | 9% | / | -14% | 6% | /
CC(C)c1ccc(C2C3=C(CC(c4ccco4)CC3=O)Nc3nc(C(F)(F)F)nn32)cc1 (centres undefined) | / | 19% | / | -15% | / | /
C=C1c2c(Cl)ccc(O)c2C(O)=C2C(=O)[C@@]3(O)C(O)=C(C(N)=O)C(=O)[C@@H](N(C)C)[C@@H]3[C@@H](O)[C@H]12 | 11µM* | / | / | / | / | 10%
SMILES | G9a inh | HP1b chromo inh | L3MBTL1 inh | JMJD2A Tudor | BAZ2B inh | Sfp inh
CCCCCC(=O)NNC1CC(=O)N(c2cccc(OCC)c2)C1=O (centres undefined) | / | 17% | 58% | -22% | 16% | -8%
COc1cc([C@H]2c3cc4c(cc3[C@@H](O[C@H]3O[C@H]5CO[C@@H](C)O[C@H]5[C@@H](O)[C@@H]3O)[C@@H]3COC(=O)[C@H]23)OCO4)cc(OC)c1O | 7%[12.7 µM] | / | / | / | / | 25%
COCC(=O)NC(c1ccccc1)c1ccccc1 | 23%[59 µM] | 58% | 2% | -1% | 2% | 11%
c1ccc(Sc2cccc3ccccc23)c(CNC2=NCCN2)c1 | 16µM* | -21% | -2% | 32µM* | ? | -20%
O=C(CNc1cc(S(=O)(=O)N2CCOCC2)ccc1NCC1CCCO1)Nc1ccc(C(F)(F)F)cc1 (centres undefined) | 1%[12.7 µM] | -23% | -4% | ? | 1% | /
O=C(O)c1cc(Nc2nc(N3CCOCC3)nc(N3CCOCC3)n2)ccc1Cl | 4%[59 µM] | 31% | -1% | -11% | 4% | 24%
CCNc1ncc2nc(C)c(=O)n(CCc3ccccc3)c2n1 | -1%[0.501 µM] | / | / | / | / | 16%
O=C(NNC(=S)NC(=O)c1ccccc1)c1cccnc1 | 22µM* | 17% | / | -18% | -2% | -22%
Cc1c(C)n(Cc2ccccc2)c2ccc(C(=O)N3CCN(c4ccc(F)cc4)CC3)cc12 | ? | -9% | / | ? | -38% | /
COc1ccc(N2CCN(CCCNC(=O)C(=O)c3c(C)[nH]c4ccccc34)CC2)cc1 | -1%[0.0925 µM] | ? | / | 45µM* | 28µM* | 2%
COc1cc(/C=C2\N=C(c3ccccc3)NNC2=O)cc(OC)c1OC | 25µM* | 28% | -4% | -17% | -21% | 14%
O=C(CC1C(=O)NCCN1Cc1ccc(F)cc1Cl)NC1CCCCCCC1 (centres undefined) | 45µM* | 21% | / | -9% | -19% | 1%
CCOc1ccc(NS(=O)(=O)c2ccc(C(=O)N3CCCCC3)cc2)cc1 | ? | 34% | / | -10% | -13% | 11%
CC1=N/C(=C\c2ccc([N+](=O)[O-])cc2)C(=O)N1c1cc(Cl)ccc1C | ? | ? | -10% | ? | ? | 56µM*
COc1c2c(cc3c1C(CC(O)C(C)C)N(C)CC3)OCO2 (centres undefined) | / | / | / | / | / | 3%
c1coc(-c2nnc(-c3ccc4c(c3)OCO4)o2)c1 | 13%[59 µM] | / | -6% | / | -34% | 5%
Clc1ccc2nc(-c3ccccn3)c(Nc3ccc4c(c3)OCO4)n2c1 | 18% | ? | ? | 2.2µM* | 2.8µM* | -3%
Nc1ccc(-c2c3ccc(=O)cc-3oc3cc(O)ccc23)cc1C(=O)O | 45µM* | ? | / | ? | ? | -11%
